Data published in ChEMBL document CHEMBL3988442, “University of Dundee, Small-Polar-MMV Screening Library” (2021).
Screen size: about 48,000 compounds; about 13,000 (27%) showed an effect of 50% or more. This is one part of the list.

System: Wolbachia pipientis
Assay: Anti-Wolbachia Cell-Based Screen
Assay type: functional
Set-up: scale not given: in the data most compounds retested in dose-response had high values
Settings: 5 µM

Row | Structure (SMILES) | Percent Effect [%]
1 | CCOCc1nc2c(c(NC(CC)c3cccnc3)n1)CCNCC2 (centres undefined) | 11.04
2 | Fc1ccc(OCc2nnc([C@H]3CCN(Cc4ccccn4)C3)o2)cc1 | 11.6
3 | Cn1cc(N2CCN(c3ccc(C#N)c(Cl)c3)CC2=O)cn1 | -30.5
4 | CC(C)[C@@H]1CN(CCCOc2ccc(F)cc2)C[C@H]1NS(C)(=O)=O | 10.36
5 | Cc1noc(C2CN(CC(=O)NCC3CCCO3)C2)n1 (centres undefined) | 9.756
6 | O=C(O)[C@@H]1CN(C2CCCCC2)C[C@H]1C1CC1 | 8.818
7 | CCS(=O)(=O)Cc1nnnn1-c1ccccc1 | 1.834
8 | COCC(=O)N1CCN2C(=O)OC[C@H]2C1 | -11.81
9 | CC(=O)N1CCOC(c2cncc(CCC(=O)N(C)C)n2)C1 (centres undefined) | 131.5
10 | CCN1CCN(Cc2c(-c3ccco3)[nH]c3ncccc23)CC1 | 126
11 | CS(=O)(=O)CCC(=O)NC1CC(c2cccc(Cl)c2)C1 (centres undefined) | -6.793
12 | CC1(C)CN(Cc2nnc(-c3cccnc3)o2)CC[C@]1(C)O | -0.3969
13 | CC(C)c1cc(C(=O)N2CCC3(CCc4ccccc4C(=O)N3)C2)on1 (centres undefined) | 142.6
14 | CCOc1cc2c(cc1CCC(=O)O)CCC2 | -9.267
15 | CCC1c2ccsc2CCN1C(=O)NCc1ccccn1 (centres undefined) | 11.42
16 | Cn1cnc2c1CCN(C(C(=O)N1CCCCC1)c1ccccc1)C2 (centres undefined) | 18.33
17 | O=c1cc(Cn2ccnc2)nc2n1CCCN(Cc1ccco1)C2 | 5.269
18 | O=C(Cc1cnn(-c2ccccc2)n1)NC1CCOCC1 | 19.75
19 | COc1ccc(NC(=O)CNc2cccc3c2CCCC3)c(OC)c1 | -2.331
20 | CC1CCc2n[nH]c(C(=O)NCCc3ccco3)c2C1 (centres undefined) | 14.64
21 | Cc1nc(C)n(CC2CN(CCCc3ccccc3)CCO2)n1 (centres undefined) | -18.17
22 | Cc1nccn1C1CCCN(C(=O)c2cccc(Cn3ccnc3)c2)C1 (centres undefined) | 99.35
23 | N#Cc1cc(NS(=O)(=O)c2cc(C(=O)O)cc(Cl)c2Cl)ccc1F | 118.7
24 | CCN1CCC(NN2CCN(C)CC2)CC1 | 4.072
25 | COC(=O)[C@@H](Nc1nc(C2CCCC2)nc2c1cnn2C)[C@@H](C)O | -8.342

Row | Structure (SMILES) | Percent Effect [%]
26 | CSCc1noc(CNC(=O)c2cc(C)c(C)[nH]c2=O)n1 | -3.67
27 | NC(=O)c1cc(C2CCCN(C(=O)CCc3ccncc3)C2)n[nH]1 (centres undefined) | 120
28 | CCc1ncncc1C(=O)N1CCCN(Cc2ccc(C)cc2)CC1 | -0.6521
29 | COc1cccc(-c2noc(CN3CCOCC3C)n2)c1 (centres undefined) | 120.5
30 | CN(C)c1nc(CNC(=O)NC2CCc3ccccc32)cs1 (centres undefined) | 14.75
31 | CCN(CC1CN(CCc2ccccn2)CCO1)c1cccnn1 (centres undefined) | -0.8374
32 | CCOc1cc(C(=O)NS(C)(=O)=O)cc(-c2ccccc2)c1OC | 4.998
33 | COc1ccc(OC2CCN(Cc3ccn(C)c(=O)c3)CC2)cc1 | 90.95
34 | CN1CC(C(=O)NCCc2ccc(Br)cc2F)CC1=O (centres undefined) | 108.1
35 | Cc1ccccc1N1CCN(C(=O)c2cnn(C(C)C)c2)C(C)C1 (centres undefined) | 2.986
36 | CN1CCCCC12CCN(C(=O)c1cccn1C)CC2.O=C(O)C(F)(F)F | -9.83
37 | COc1ccc(CN2CCCCCC2c2cccs2)c(OC)c1 (centres undefined) | 95.82
38 | CC1CCN(CC2CCN(C(=O)c3c[nH]c4ncccc34)CC2)CC1 | -10.12
39 | CC(C)n1c(C(=O)N2CCCC2)nc2c1CCN(c1ncccn1)C2 | -6.562
40 | Cc1ccc(CN2CCOC3(CCCN(c4cccc(F)c4)C3)C2)o1.O=C(O)C(F)(F)F.O=C(O)C(F)(F)F (centres undefined) | -11.31
41 | Cc1cccc(-c2noc(CN3CC(n4cccn4)C3)n2)c1 | 120.1
42 | CNc1ncc(CN(C)C(=O)c2ccc(C3CCCO3)s2)cn1 (centres undefined) | -2.521
43 | Cc1ccc(C(=O)N2CCC(c3noc(-c4cccnc4)n3)CC2)cn1 | 104.3
44 | Cc1cccc(C(=O)NCc2ccccc2)n1 | 112.9
45 | O=S(=O)(NCC1CCN(CCN2CCOCC2)C1)c1ccccc1F (centres undefined) | 14.41
46 | O=C(CC1CCCC1)N1CCCC(c2n[nH]c3nccnc23)C1 (centres undefined) | -9.091
47 | CCCc1ccc(C(=O)N2Cc3c(Cn4ccnc4)nn(C)c3C2)cc1.O=CO | -14.37
48 | CCc1nc(CN2CCOC(CN(C)c3cccnn3)C2)cs1 (centres undefined) | -6.381
49 | Cc1cc(N(C)C)nc(C2(C)CCNCC2)n1 | 87.74
50 | Cc1nc(C)c(C(=O)Nc2cc(N3CCC(C)CC3)ncn2)s1 | 1.923

Row | Structure (SMILES) | Percent Effect [%]
51 | COc1cc(N2CCCC3(CCN(c4cncnc4)C3=O)C2)ncn1 (centres undefined) | -10.96
52 | CCOC(=O)CC1CCCCN1C(=O)c1cc(C)on1 (centres undefined) | 7.011
53 | Cc1nccn1-c1ccc(N2CCC(NC(C)CC(C)C)CC2)cc1 (centres undefined) | 16.66
54 | O=C(c1ccc(=O)[nH]c1)N1CCCC2(C=Cc3ccccc3O2)CC1 (centres undefined) | -7.084
55 | CN(C)C(=O)CCCS(=O)(=O)Cc1cc(Cl)c2c(c1)OCCO2 | 4.566
56 | COCC1CN(C(=O)Nc2cc(-n3cccc3)ccc2F)CCO1 (centres undefined) | 0.4358
57 | CC(C)C1=NOC2(CCN(Cc3c[nH]c4ccccc34)CC2)C1 | 126.9
58 | CNC(=O)CN(C(=O)c1ccccc1)[C@H]1C[C@H]2CCOC[C@H]2C1 | 119.3
59 | O=C(NCCN1CCOCC1)Nc1cc(F)ccc1-n1cccn1 | -8.933
60 | CC(C)[C@H](NC(=O)NC1CCS(=O)(=O)C1)C(=O)NCc1cccnc1 (some centres undefined) | 1.711
61 | CN(C)CC1CN(CCOc2cccc(C#N)c2)CCO1 (centres undefined) | 0.1863
62 | COc1ccc(Cl)cc1-c1cc(NC(=O)C2COCCO2)[nH]n1 (centres undefined) | -1.485
63 | CN1CCCCC1Cc1nc(Cc2cccc(F)c2)no1 (centres undefined) | 9.056
64 | CC(C)c1ccc(-n2ncc(C(=O)NCC3COC(C)(C)O3)c2N)cc1 (centres undefined) | 161.1
65 | O=C1OCCN1CCS(=O)(=O)c1cccc(Cl)c1 | -8.046
66 | CC(c1ccc(Cl)cc1)N1CCN(CCNS(C)(=O)=O)CC1 (centres undefined) | -1.965
67 | CS(=O)(=O)N1CCC(n2nnn(-c3ccccc3)c2=O)CC1 | 113.8
68 | Cc1cccc(-c2nc(CNC3CCc4nc(C)nn4C3)no2)c1 (centres undefined) | 111
69 | Fc1cccc(CNc2cncc(-n3cccn3)n2)c1 | 9.755
70 | CCCN(CC(=O)NC)C(=O)c1ccc(-c2ccsc2)nc1C | -3.974
71 | Cc1cccc(N2CCCC2c2nc(C)ncc2CN(C)C)n1 (centres undefined) | 143.5
72 | Cc1cc(CN2CCCC2c2noc(C3CC3)n2)c2ccccc2n1 (centres undefined) | 1.295
73 | Cn1ccnc1CN1CCC2(COCCN(S(=O)(=O)C3CC3)C2)C1 (centres undefined) | 106.3
74 | COc1cccc(-c2noc(C3CCN(Cc4ccc(C)cc4)C3)n2)c1.Cl (centres undefined) | 91
75 | O=C(c1[nH]nc(C2CC2)c1Cl)N1CCCC1 | -9.749

Row | Structure (SMILES) | Percent Effect [%]
76 | CC(C)(C)c1noc(CN2CCN(C(=O)c3cccs3)CC2)n1 | -8.519
77 | O=S(=O)(c1ccc(Cl)cc1)N1CCC(OCc2ccccn2)C1 (centres undefined) | -17.23
78 | CC(NC(N)=O)C(=O)NCc1cc(Br)ccc1F (centres undefined) | 3.265
79 | CC(C)S(=O)(=O)NCC1CCCN(C(=O)c2ccc3c(c2)CCC3)C1 (centres undefined) | -10.39
80 | Cc1nn(CCn2ccnc2-c2cc3n(n2)CCCNC3)c(C)c1Cl | 1.548
81 | N#Cc1ccc(SCCC(=O)O)cc1 | -2.439
82 | Cc1noc(C)c1CNC(=O)N1CCCC(C)CC1 (centres undefined) | -2.86
83 | CCn1c(C2CCNCC2)nn(CCn2ccc(C)n2)c1=O | 83.74
84 | CC(C)c1nnc2n1CCN(CC(=O)Nc1sccc1C#N)C2 | -2.717
85 | COc1ccc2nnc(CCC(=O)Nc3nc(C)c(C)s3)n2n1 | 119
86 | CN1CCOC(CNCc2coc(-c3cccc(F)c3)n2)C1 (centres undefined) | 69.38
87 | N[C@H]1CN(S(=O)(=O)N2CCCC2)C[C@@H]1c1ccccc1 | -9.902
88 | O=C(NCCO)C1(Cc2cc(-c3ccc(F)cc3F)no2)CCOCC1 | -8.546
89 | Cn1nccc1NC(=O)Cn1ccc(-c2ccc3c(c2)OCO3)n1 | 132.1
90 | CCCc1cc(CNC(=O)Cc2cc(C)no2)on1 | 0.033
91 | CC(=O)N[C@H]1CCN(C(=O)c2cc(Cn3cnc4ccccc43)[nH]n2)C1 | -30.35
92 | O=C([C@H](O)c1ccccc1)N1CCN(c2cccc(Cl)c2)C(=O)C1 | -7.931
93 | CCN1CCC(Cn2ccc3c(OC)c(OC)ccc3c2=O)C1 (centres undefined) | -8.791
94 | Cc1cccc(N2CCN(CCNC(=O)c3ccnn3C)CC2)c1 | 20.06
95 | N#Cc1ccccc1C(=O)N1C[C@H](CO)C[C@H](CN2CCCC2)C1 | 4.936
96 | COCCN(CC(N)=O)CC1CCCN(C2Cc3ccccc3C2)C1 (centres undefined) | -0.9874
97 | N#Cc1ccc(OC2CCN(C(=O)c3ccccc3Cl)CC2)nc1 | -3.988
98 | Cc1cnn(CC2CN(Cc3nc4ccccc4s3)CCO2)c1 (centres undefined) | 112.2
99 | COc1cccc(CSCC(=O)NCc2cccnc2)c1 | 3.69
